Results on twelve compounds are retold here after PubChem BioAssay.

Experiment [1] is described as follows: HepG2 liver cancer cell viability effects, profiling panel, resazurin fluorescence, 24 h, PK04 Diversity Set (AID 1172). Further: test concentration not given here. The conditions noted are these: higher = more signal. On the technique in general: The colour change of resazurin is a common sign of viable cells or microbes.
Experiment [2] can be described thus: basal S. cerevisiae growth modulation, no modifier, primary screen, OD600, strain BY4716, 24 h, basal condition (AID 1173). The conditions noted are these: OD600, 24 h, higher = more signal, called active from +8 up or from −8 down.
Experiment [3] in a line: MM1S myeloma cell viability, profiling panel, resazurin fluorescence, basal, 24 h, PK04 Diversity Set (AID 1174). Further: test concentration not given here. Conditions: higher = more signal, called active from +8 up or from −8 down.
In experiment [4] the target is Dihydroorotate dehydrogenase (quinone), mitochondrial (Plasmodium falciparum (isolate 3D7)) (UniProt Q08210). The experiment in a line: PfDHODH enzyme inhibitors, primary screen, biochemical, C-terminal His tag, absorbance 600 nm (AID 1175).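 Further: recombinant parasite enzyme with a five histidine tag at its C terminus; test concentration not given here.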 Conditions: DCIP absorbance 600 nm, higher = more signal, called active from +8 up or from −8 down.
Chain of Dihydroorotate dehydrogenase (quinone), mitochondrial (Plasmodium falciparum (isolate 3D7)) (Q08210 whole entry, looked up): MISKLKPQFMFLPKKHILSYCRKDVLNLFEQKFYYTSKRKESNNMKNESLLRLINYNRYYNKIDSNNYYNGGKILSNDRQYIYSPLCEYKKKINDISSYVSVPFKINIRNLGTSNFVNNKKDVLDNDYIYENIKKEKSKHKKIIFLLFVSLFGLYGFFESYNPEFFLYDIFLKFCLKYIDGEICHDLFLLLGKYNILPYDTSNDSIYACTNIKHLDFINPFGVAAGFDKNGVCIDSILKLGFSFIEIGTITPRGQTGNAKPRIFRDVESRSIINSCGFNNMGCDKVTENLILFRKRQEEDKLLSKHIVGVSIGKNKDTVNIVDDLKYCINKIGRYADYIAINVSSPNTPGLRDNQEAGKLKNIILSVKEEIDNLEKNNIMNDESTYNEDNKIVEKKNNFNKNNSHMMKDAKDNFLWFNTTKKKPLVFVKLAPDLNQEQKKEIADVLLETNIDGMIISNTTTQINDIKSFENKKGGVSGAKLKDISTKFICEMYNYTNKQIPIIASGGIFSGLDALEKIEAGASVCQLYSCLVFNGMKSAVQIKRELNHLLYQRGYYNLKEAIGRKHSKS
Experiment [5] is described as follows: P. aeruginosa biofilm formation inhibitors, primary screen, strain PAO1, LB-PBS medium, absorbance 600 nm (AID 1176). Further: test concentration not given here. Conditions: P. aeruginosa PAO1 growth/biofilm, A600, 12 h; higher = more signal.
Experiment [6] can be described thus: S. cerevisiae RM11-1a growth modifiers, primary screen, strain RM11-1a, OD600, basal, 24 h (AID 1177).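 Further: cultures grown under basal conditions with no added stressor; test concentration not given here.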 Conditions: OD600, 24 h, higher = more signal, called active from +8 up or from −8 down.
The nature of experiment [7]: E. coli acrAB mutant growth effects, primary screen, E. coli filamentation inducers, strain DRC39, OD650, 24 h (AID 1178).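 Further: growth measured as culture turbidity by optical density at 650 nm; test concentration not given here.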 Conditions: higher = more signal, called active from +8 up or from −8 down.
Experiment [8] can be described thus: E. coli acrAB mutant growth effects, primary screen, E. coli filamentation inducers, strain DRC39, OD650, 48 h (AID 1179).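 Further: screen aims at cell division blockers that make cells filament.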 The conditions noted are these: E. coli DRC39 delta-acrAB growth, higher = more signal, called active from +8 up or from −8 down.
Experiment [9] in a line: RPMI8226 myeloma cell viability, profiling panel, resazurin fluorescence, basal, 24 h, PK04 Diversity Set (AID 1180).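 Further: RPMI8826 multiple myeloma cell line at 5000 cells per well; test concentration not given here.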 Conditions: higher = more signal.
Experiment [10] addresses E3 ubiquitin-protein ligase XIAP (Homo sapiens) (UniProt P98170). Description: XIAP binders, primary screen, biophysical, small-molecule microarray, fluorescence 635 nm (AID 1181).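 Further: score merges 667 nm emission and signal to noise over triplicate slides.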 The conditions noted are these: small-molecule microarray binding, higher = more signal.

Each structure is given as a SMILES string. Active and inactive are the calls of the source. Unless noted, how the calls were made is not given here.

Chain of E3 ubiquitin-protein ligase XIAP (Homo sapiens) (P98170 whole entry, looked up): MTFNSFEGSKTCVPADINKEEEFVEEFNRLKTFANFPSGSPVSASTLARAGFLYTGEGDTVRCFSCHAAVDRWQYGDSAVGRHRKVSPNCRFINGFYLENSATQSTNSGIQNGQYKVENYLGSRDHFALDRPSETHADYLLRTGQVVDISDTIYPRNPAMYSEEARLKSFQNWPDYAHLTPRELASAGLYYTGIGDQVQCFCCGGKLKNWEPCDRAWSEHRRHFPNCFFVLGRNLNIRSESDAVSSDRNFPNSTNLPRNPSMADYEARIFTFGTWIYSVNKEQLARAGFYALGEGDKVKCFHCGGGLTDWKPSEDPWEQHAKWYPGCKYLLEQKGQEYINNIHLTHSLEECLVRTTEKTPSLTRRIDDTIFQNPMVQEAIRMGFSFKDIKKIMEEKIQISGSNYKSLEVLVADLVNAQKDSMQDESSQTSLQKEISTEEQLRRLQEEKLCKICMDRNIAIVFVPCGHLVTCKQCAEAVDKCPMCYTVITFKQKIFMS

In the case of `COc1ccccc1CN1C(=O)c2ccccc2[C@](Cc2ccccc2I)(C(=O)NCc2ccccc2)[C@@H]1c1ccc(CO)cc1`, the z-score in experiment [1] is -0.583; in experiment [2], 0.511 (inactive); in experiment [3], -1.05 (inactive); in experiment [5], 0.0993 (inactive); in [6], -0.283 (inactive); in experiment [7] it was -0.331 (inactive). Also, the z-score is 0.363 (inactive) in [8] and -1.12 in [9]. Moreover, the composite z-score in [4] was -0.141 (inactive); in [10], -0.16.
Turning to `CC(C)[C@H]1COC(=O)N1C(=O)[C@H]1[C@@H](c2ccccc2)N(c2ccccc2)O[C@@H]1C`, the z-score in experiment [1] is 0.701; in [2], -1.42 (inactive); in experiment [3], 0.517 (inactive); in [5], 0.0694 (inactive); in experiment [6] it was 1.46 (inactive); in experiment [7], 0.166 (inactive). For the same compound, the z-score was 0.703 (inactive) in [8] and 1.41 in experiment [9]. In addition, the composite z-score in [4] was -0.656 (inactive); in [10], 0.0785.
For the compound `C=CCOC(=O)[C@H]1[C@@H]2C(=O)O[C@@H](c3ccccc3)[C@@H](c3ccccc3)N2[C@@H](c2ccc(OCCOC(=O)[C@H]3C[C@H]4C(=O)N[C@@H](CCCC[N+](C)(C)C)C(=O)N4[C@H]3c3ccc(O)cc3)cc2)[C@]12C(=O)Nc1ccccc12`, the z-score in experiment [1] was 0.767; in [2] it was -2.24 (inactive); in experiment [3] it was 1.31 (inactive); in experiment [5], -0.723 (inactive); in [6] it was 0.0539 (inactive); in experiment [7] it was 0.402 (inactive). Besides, the z-score in [8] was 0.0612 (inactive); in [9], 1.21. The figures for the composite z-score in [4] and in [10] were -2.24 (inactive) and 0.0325, respectively.
In the case of `COc1ccc([Si](C)(C)[C@@H]2[C@@H](CCO)O[C@]3(C(=O)N(Cc4cccc(N5CCCCC5=O)c4)c4ccccc43)[C@H]2C)cc1`, the z-score in experiment [1] is -0.994; in experiment [2], 0.697 (inactive); in experiment [3] it was -1.93 (inactive); in [5], 0.225 (inactive); in experiment [6], 5.19 (inactive); in experiment [7] it was 0.318 (inactive). The z-score was 0.244 (inactive) in experiment [8] and -0.439 in [9]. Further, the composite z-score is -1.75 (inactive) in experiment [4] and 0.0623 in [10].
`CC(C)(C)OC(=O)CC[C@@]1(C(=O)NCC(O)CO)N=C(c2ccc(OCCCO)cc2)O[C@@H]1c1ccccc1` (stereo not given in full): the z-score in experiment [1] was 0.38; in [2], -0.205 (inactive); in experiment [3] it was -0.542 (inactive); in experiment [5], 0.671 (inactive); in experiment [6] it was 0.0191 (inactive); in experiment [7], -0.529 (inactive). Moreover, the z-score in [8] was 0.108 (inactive); in experiment [9] it was -0.397. Moreover, the figures for the composite z-score in experiment [4] and in experiment [10] were -0.73 (inactive) and 0.0785, respectively.
`COc1cc(CO)cc(I)c1O[C@H]1C=C(C(=O)NCCO)C[C@@H](N(CCc2cccc(F)c2)C(=O)CCC2CCCC2)[C@@H]1O`: the z-score in experiment [1] is -1.69; in experiment [2], -9.37 (active); in experiment [3], -3.26 (inactive); in experiment [5], 1.99 (inactive); in [6] it was 1.99 (inactive); in experiment [7], -0.0338 (inactive). Moreover, the z-score in [8] is -0.177 (inactive); in experiment [9] it was -4.07. Besides, the values for the composite z-score in [4] and in experiment [10] were -0.459 (inactive) and 0.29, respectively.
`COCCOC(=O)N1C(=O)[C@@]2(c3cc(C#Cc4ccc(OC)cc4)ccc31)[C@H](c1ccc(OCCO)cc1)N1[C@H](c3ccccc3)[C@H](c3ccccc3)OC(=O)[C@H]1[C@@H]2C(=O)N1CCc2cc(OC)c(OC)cc2C1`: the z-score is 1.04 in [1]; 2.62 (inactive) in experiment [2]; 1.02 (inactive) in experiment [3]; 3.34 (inactive) in experiment [5]; 3.55 (inactive) in experiment [6]; -0.148 (inactive) in [7]. Further, the z-score is 0.0574 (inactive) in [8] and 0.928 in experiment [9]. The composite z-score in [4] is -0.0321 (inactive); in [10], -0.0476.
`CCCCN1CC=CC23O[C@@H]4/C=C\CCCOC(=O)C4[C@H]2C(=O)N(C(C)CO)[C@@H]3C1=O` (stereo not given in full): the z-score in [1] is -0.901; in experiment [2], -0.138 (inactive); in experiment [3] it was 0.196 (inactive); in [5] it was -0.857 (inactive); in experiment [6] it was 0.429 (inactive); in experiment [7], 0.742 (inactive). Besides, the z-score in experiment [8] is 0.738 (inactive); in [9] it was 0.442. Besides, the composite z-score in experiment [4] is -0.415 (inactive); in experiment [10] it was -0.157.
For the compound `COc1ccc([Si](C)(C)[C@@H]2[C@@H](CC(=O)N3Cc4ccccc4C[C@H]3CO)O[C@]3(C(=O)N(Cc4cccc(N5C(=O)COc6ccccc65)c4)c4ccccc43)[C@H]2C)cc1`, the z-score in experiment [1] was 0.645; in [2], -1.17 (inactive); in experiment [3], -1.84 (inactive); in [5] it was 1.92 (inactive); in experiment [6], 1.39 (inactive); in experiment [7], 1.53 (inactive). The z-score is 1.53 (inactive) in experiment [8] and -0.748 in experiment [9]. Also, the composite z-score is -1.32 (inactive) in [4] and 0.188 in [10].
Regarding `COc1ccc(C(O)C2C=CC3C(=O)N(c4ccccc4)C(=O)C3N2Nc2ccccc2)c2ccccc12` (stereo not given), the z-score in [1] is -1.41; in experiment [2] it was -5.12 (inactive); in experiment [3], -1.42 (inactive); in [5], 1.48 (inactive); in experiment [6] it was 0.163 (inactive); in experiment [7], -1.05 (inactive). Besides, the z-score is -0.0025 (inactive) in experiment [8] and -1.95 in [9]. In addition, the figures for the composite z-score in experiment [4] and in experiment [10] were 0.896 (inactive) and -0.0049, respectively.
Consider `C=CCC(OC(C)=O)[C@@H]1[C@@H](N(Cc2ccc(-c3cccc(C(F)(F)F)c3)o2)C(=O)c2ccc(C)cc2)c2cc(OCCCO)ccc2N1C(=O)c1ccc2ccccc2n1` (stereo not given in full), for which the z-score in experiment [1] is 0.347; in experiment [2], -0.304 (inactive); in experiment [3], 0.0003 (inactive); in experiment [5], -0.325 (inactive); in experiment [6], -0.0057 (inactive); in [7], -0.379 (inactive). Besides, the z-score in [8] is 0.317 (inactive); in [9], -0.37. Further, the composite z-score is -1.35 (inactive) in experiment [4] and 0.265 in experiment [10].
For `NC(=O)[C@]1(Cc2ccccc2)N=C(c2ccc(OCCCO)cc2)O[C@@H]1c1ccccc1`, the z-score in [1] was -0.3; in experiment [2], -1.06 (inactive); in experiment [3], -1.02 (inactive); in experiment [5], 0.246 (inactive); in experiment [6], 0.569 (inactive); in experiment [7], 0.0671 (inactive). Further, the z-score in experiment [8] is -1.24 (inactive); in experiment [9], -0.189. Moreover, the values for the composite z-score in experiment [4] and in experiment [10] were 0.417 (inactive) and 0.16, respectively.
